This note sets out measurements from ChEMBL document CHEMBL4513137, “CO-ADD screening of University of Manchester (UK) compounds”.

The whole screen tested about 23,000 compounds, of which about 30 (0.1%) showed an effect of 50% or more. Many of the other results were omitted from the sample, so strong results are more common in it than they were. Potency and affinity values are given separately.

The test system of this assay is Pseudomonas aeruginosa. Conditions: Concentration 32 ug.mL-1; ASSAY_TEST Inhibition of Bacterial Growth; detection method Absorption (OD600); MEDIA CAMHB; plate type 384well; NBS; CORNING #3640; time 18 hr.
Usually Inhibition stands for the drop in the measured response relative to a control, in per cent. On to `COc1cc([N+](=O)[O-])ccc1-c1c(Nc2ccccc2)cccc1OC`, for which the Inhibition is on record as 30.66%. As for `O=[N+]([O-])c1ccc(-c2ccccc2Nc2ccccc2)cc1C(F)(F)F`, the figure is 49.55%; as for `c1ccc(Nc2ccccc2-c2ncccn2)cc1`, 60.14%. As for `CC(=O)c1ccc(-c2ccccc2Nc2ccccc2)cc1`, the figure is 28.85%; as for `Cc1ccccc1Nc1ccccc1-c1ccc([N+](=O)[O-])cc1`, -5.81%; as for `COc1ccc(Nc2ccccc2-c2ccc([N+](=O)[O-])cc2)cc1`, 65.22%. Then `O=[N+]([O-])c1ccc(-c2ccccc2Nc2ccccc2)cc1F`, with 55.36%; and `O=[N+]([O-])c1ccc(-c2ccccc2Nc2ccccc2)cc1`, with -5.45%. On to `Clc1cc(Br)cc(Cl)c1-c1ccccc1Nc1ccccc1`, for which the Inhibition is listed as 32.77%.

As for `COc1cccc(Nc2ccccc2)c1-c1c(Cl)cc(Br)cc1Cl`, the Inhibition is 61.56%.

On to `O=[N+]([O-])c1ccc(-c2c(Nc3ccccc3)cccc2-c2ccccc2)cc1`, for which the Inhibition is given as 19.1%.
